# Measured values from paper PMC12136788.
# Where a chain is given by its changes, count along the chain named. Whole data set: some 24,000 sequences, median “enrichment r” near 0.99, cut for the highest 2% near 3.7. Shown is part of a subset that was picked to be rich in the highest values.
# T1: UNK ZnF1-3 (human, UniProt Q9C0B0 31-174)
# T1 sequence: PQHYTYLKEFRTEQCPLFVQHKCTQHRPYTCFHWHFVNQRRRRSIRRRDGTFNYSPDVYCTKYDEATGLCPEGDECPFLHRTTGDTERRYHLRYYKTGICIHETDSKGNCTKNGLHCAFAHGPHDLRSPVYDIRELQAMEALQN
# B1: chr9:127911758:127911759:-_ENSG00000119414_ENST00000373547|hu_mus|FALSE|FALSE (ssRNA)
# RNA: GGGAGUUCUACAGUCCGACGAUCUCUCAAACGAGUCCAAGGUGGGGUAGGAGGAGUGACAAAACUGAUAGAAAAACACUGCUAUUGACACCAUAACAAACAAUAAAUUUAGAUAAUUUAAAAUUAAAAAAAAAGGCAAGAGGCCAACAGAGGAUUGAGCAUCA
# B2: chr16:46836887:46836888:-_ENSG00000155330_ENST00000285697|hu_mus|motif|central (ssRNA)
# RNA: GGGAGUUCUACAGUCCGACGAUCACCAACAGAGUUUGAAGACAAAUAUCAGAGAAUAAGUCUUUGAUUGAUAAUUUUUCGGUUUAUUUCUGCCAAGGCAACUGAAAACACGAAAGCCUUCUCAUCAGAGAGGUUAGCAUAGAUCAACAGAGGAUUGAGCAUCA
# B3: 118497214_118499730_2480_CDS_ENSG00000065183_ENST00000349139|human|control|control (ssRNA)
# RNA: GGGAGUUCUACAGUCCGACGAUCAUAAGAGAAAGGCAGCACAAGUAGAGAUUCUUCCAGCUCACUCGACUUGAUCCCUUUAAAAAUCUCUAAUACAUAAGCUGAAGGUGAGAUACUGCCAUAAGCCAUUAGGAUGGGGUUGCUCAACAGAGGAUUGAGCAUCA
# B4: chr12:48362563:48362564:+_ENSG00000134291_ENST00000256686|hu_hu|hu_hu_hu_mus_False|1_68 (ssRNA)
# RNA: GGGAGUUCUACAGUCCGACGAUCUCCGUCAAGCCCUUCGAUAGACCCUUGCGGGGGAAACUGUAAUAAUUCUAACUGGGGAAGGAAAAGAAACGCCAAAAACUUUCCAAAAAGCGGGGGUGGGGUGAGGCGGGAGGUUGGGAACAACAGAGGAUUGAGCAUCA
# B5: chr12:48362563:48362564:+_ENSG00000134291_ENST00000256686|hu_hu|hu_hu_hu_mus_False|68_68 (ssRNA)
# RNA: B4 RNA with U137G, U138G, G140A, A142G, A143U
# B6: chr12:48362563:48362564:+_ENSG00000134291_ENST00000256686|hu_hu|hu_hu_hu_mus_False|68_108 (ssRNA)
# RNA: GGGAGUUCUACAGUCCGACGAUCUCCGAAGGGUGAAUCGAUAGACCCUUGCGGGGGAAACUGUAAUAAUUCUAACUGGGGAAGGAAAAGAAACGCCAAAAACUUUCCAAAAAGCGGGGGUGGGGUGAGGCGGGAGGGGGAGGUCAACAGAGGAUUGAGCAUCA
# B7: chr9:127911758:127911759:-_ENSG00000119414_ENST00000373547|hu_mus|motif|central (ssRNA)
# RNA: B1 RNA with U82G, A83G
# B8: chr5:61651017:61651018:+_ENSG00000068796_ENST00000381103|hu_hu|FALSE|FALSE (ssRNA)
# RNA: GGGAGUUCUACAGUCCGACGAUCCCUAUGUUCAUCAAUAGGAUCUGCUGUUGUUAAUGGUCUAUAAUCCAAACUUCCUCUAAAGUCUCUGAUCAUACACAUAAUUUCAUAAUUUGGGUUUGUAGCAUCAACGUCCUGGGCUCUCAACAGAGGAUUGAGCAUCA
# B9: chrX:131339380:131339381:-_ENSMUSG00000033436_ENSMUST00000035559|mus_hu|FALSE|FALSE (ssRNA)
# RNA: GGGAGUUCUACAGUCCGACGAUCACUGAGAAGUUUCUUCAACAUAUCUGGAUUUUCAGCAAAAUUCGAAAGGAUUUUCAAAAUCUCAACCUUGAUUUUUCCACCUCCCUGAGAUAGCAAACGGAAAAAGUUUGCAAUGGAAUUCAACAGAGGAUUGAGCAUCA
# B10: chr8:95500983:95500984:-_ENSG00000164944_ENST00000437199|hu_hu|hu_hu_hu_mus_True|58_68 (ssRNA)
# RNA: GGGAGUUCUACAGUCCGACGAUCAGAACACAUCUAUCGAGUAAAGGACCGUACAUGACGGCCUCUAACCACUGCCUCCACUAACAACUUUCCUCUCGAGCCUCCACUGCCGCUAUUUGUACUAGCCCAGGACGGUCCCAGGCCCAACAGAGGAUUGAGCAUCA
# B11: 37721237_37722996_1653_CDS_ENSG00000082068_ENST00000265107|human|control|control (ssRNA)
# RNA: GGGAGUUCUACAGUCCGACGAUCUGCCUUCCGCUGGGUUUUAACCACACAUAAUUUUGCUCCCCUCUGACUCUUGUUGGGGUCGUAAUAGACUUUAGCCAAUCCAUUUCCAGUUCCAACCAUGAUCUGGUUCAGCUUUGGAUGCAACAGAGGAUUGAGCAUCA
# B12: 55795476_55800851_1969_CDS_ENSG00000138041_ENST00000407823|human|control|control (ssRNA)
# RNA: GGGAGUUCUACAGUCCGACGAUCCCGCCUCAUAAAGCGAAGGGCACACAAGGCCAGAAAAGUGUGCUUUGAAUUCAUCAAGACCAAGACUCUUCUUAGCAAGUCCUUGUUCAUAAUAUAGUUUUUUAUGUGAUAUGUGUGAUGCAACAGAGGAUUGAGCAUCA
# B13: chr19:8913615:8913616:-_ENSMUSG00000071658_ENSMUST00000096259|mus_hu|mus_mus_mus_hu_False|1_98 (ssRNA)
# RNA: GGGAGUUCUACAGUCCGACGAUCAGGGUACCAAAACACCCUGCCUCAAAUGGGUGCCCCACCCAGUAGGGAGUUGCAGCUGAAAGUAUCUGAUGCAGAAGCAGUGACUAUACGAAAGGAGGCCCCUGGGGAGGGCCCGAGAUCCAACAGAGGAUUGAGCAUCA
# B14: 69202206_69203042_311_CDS_ENSG00000135679_ENST00000462284|human|control|control (ssRNA)
# RNA: GGGAGUUCUACAGUCCGACGAUCUGAGGUGGUUACAGCACCAUCAGUAGGUACAGACAUGUUGGUAUUGCACAUUUGCCUGCUCCUCACCAUCCGGGGUUUUCGCGCUUGGAGUCGGGGGUCCCUCAAGACUCCCCAGUUUCCCAACAGAGGAUUGAGCAUCA
# B15: 116785305_116785425_2892_3pUTR_ENSMUSG00000055531_ENSMUST00000069168|mouse|control|control (ssRNA)
# RNA: GGGAGUUCUACAGUCCGACGAUCAAAAAAUGAAAGAAAGGAAAAAAAAAGAAAAAAAAAUCAGCUGAUUAACUCUAAUCAAGCAUAGAUCAACAAGGUUACAGGAAUACACACACAAUUCCUUGAGCCAUGAAGACAGUGUAACAACAGAGGAUUGAGCAUCA
# B16: chr1:58468927:58468928:-_ENSMUSG00000026034_ENSMUST00000148330|mus_mus|mus_mus_mus_hu_False|38_108 (ssRNA)
# RNA: GGGAGUUCUACAGUCCGACGAUCAAUCUAUAAUUACGAUGUUCAUUACCUUAGCUAUGUACUUAAUGAACCAAAUUACCCAAACAAAAUAAACAUGUUUACAAAUUAAUGUUAAGAAUUUACAAAGCUGUACAAAAUAACUUACAACAGAGGAUUGAGCAUCA
# B17: chr4:40680069:40680070:+_ENSMUSG00000028410_ENSMUST00000030118|mus_hu|motif|central (ssRNA)
# RNA: GGGAGUUCUACAGUCCGACGAUCAAAAUCAGAGCUUUUAUAUUUGCGUUUAUUCUUCAUUUAACUUUUUAAAACACGGCGGUAGUUUAUUAAAACAAAAACAAGAGCAAGUAGUGAGCAUAUUAUGAUUACAGUCCUUCACUCCAACAGAGGAUUGAGCAUCA
# B18: chr1:100327937:100327938:+_ENSG00000162688_ENST00000361915|hu_hu|motif|central (ssRNA)
# RNA: GGGAGUUCUACAGUCCGACGAUCUUCUUUUGCAACCCUAAGUCUGCUUUCCCAUUCAUCAAAAGGUCCCAAACACUUAGCGGAAAAUGUCUGAAGAGUAACACAGUCCAAGGGUAGCACAUGAUUAUCAGCACCAACACGUAACAACAGAGGAUUGAGCAUCA
# B19: chr5:122939345:122939346:-_ENSMUSG00000029467_ENSMUST00000031423|mus_mus|FALSE|FALSE (ssRNA)
# RNA: GGGAGUUCUACAGUCCGACGAUCCUUUCUGUCCUGUCGAUACACUUUGCCCAUUUCAGGCUCAUAUUCCUUAAGAGCUUCUAUUGCAUUUUCAGCAUUUCUUUCCUGCCACACACCCACGAUUGCAUUGGCUACCAAGAUAAGCAACAGAGGAUUGAGCAUCA
# B20: chr14:31337589:31337590:+_ENSMUSG00000021962_ENSMUST00000022535|mus_mus|motif|central (ssRNA)
# RNA: GGGAGUUCUACAGUCCGACGAUCAAUGACCUGUAUCAUAGAAACGAAGACACUUUUCAUUCAAAGAAUAUCUCAAAAUUACGGUUGCUGAAAUAAUCAAAUUCUACAUUAAAAUAUUACCAAACACCAUUACAUGCCAUAAAACAACAGAGGAUUGAGCAUCA
# B21: chr3:41281487:41281488:+_ENSG00000168036_ENST00000349496|hu_hu|motif|central (ssRNA)
# RNA: GGGAGUUCUACAGUCCGACGAUCCUACGAGAGACUUAAAAAACAGUUACUGCAAAAAAAAAAAAAAAAAAAAAAAAAGAGCGGCUUCAAAGCAAGCAAAGUCAGUACCAUUACAGAUAUUCUUAAAAAAAAAAAAAAAAAAAUCAACAGAGGAUUGAGCAUCA
# B22: 97946324_97946444_1485_ncRNA_ENSMUSG00000021666_ENSMUST00000159321|mouse|control|control (ssRNA)
# RNA: GGGAGUUCUACAGUCCGACGAUCUGAUUCUGAAAUCAUGUAAAUUAAGAUUUGUUAGGCUGUUUUUUUUUUAAAUAAACCAUCUUUUUAUUGAUUGAAUCUUUCUAUCCCUGAAUCAAACACUGAAUCUUUUAUGUGAGCAGCCAACAGAGGAUUGAGCAUCA
# B23: chr1:38489359:38489360:+_ENSG00000183520_ENST00000537711|hu_mus|FALSE|FALSE (ssRNA)
# RNA: GGGAGUUCUACAGUCCGACGAUCAGUCAUGAUUACAAAACAGGAAGACCAAGCCAUUUGAAUUAAUAAAAUCUGAAGUUAUUACAAAAGACAGGAGGAAAAGAUAAUAAUUCUUUUCGAUACAGAAUGCUGAGGCUUAAUUUUCAACAGAGGAUUGAGCAUCA
# B24: 67235911_67236031_3360_3pUTR_ENSMUSG00000036371_ENSMUST00000042990|mouse|control|control (ssRNA)
# RNA: GGGAGUUCUACAGUCCGACGAUCAACAUUCAAAAAUCUUAAACAAGAAUUAUCUUACGAUAAUGAAAAAGGGAAACCAAGAAACAUAUAAAGGGGUUCCCACUUGAUUGCUUUUAUCUUUUAGGAAAUGAGCAUGAAAAUAAACAACAGAGGAUUGAGCAUCA
# B25: chr1:135503150:135503151:-_ENSMUSG00000090553_ENSMUST00000166915|mus_hu|motif|central (ssRNA)
# RNA: GGGAGUUCUACAGUCCGACGAUCUUCUGCAUCAUCUAAUACAAGGUUCAUAUACUCAUCAAAACCAAUGAUACAGCCUUCGGUCCGCAUAUUCACUUGCUCAUAGAGCCACACCUGAAUCCGCGAUCUCUGAAAUAAUCAUAACAACAGAGGAUUGAGCAUCA
# B26: chr1:130270616:130270617:-_ENSMUSG00000026356_ENSMUST00000027602|mus_hu|FALSE|FALSE (ssRNA)
# RNA: GGGAGUUCUACAGUCCGACGAUCGUAAUGGUAAUUAAAAGCCAUUUCAAUGUCCAAACCAACAAACUCAGUUAGAUGUCUAUGGGUAUUAGAGUCUUCCGCUCUGAAUACUGGUCCAAUAGAGAAAACCUUCUCAAAAUCAGCCAACAGAGGAUUGAGCAUCA
# Target: T1, UNK ZnF1-3
# Experiment: nsRBNS (natural sequence RNA bind-n-seq); RBNS binding buffer (assumed for nsRBNS): 25 mM Tris pH 7.5, 150 mM KCl, 3 mM MgCl2, 0.01% Triton X-100, 500 ug/ml BSA, 20 U/ml SUPERase-In, 4 C; UNK is unkempt and MSI1 is Musashi-1; names of the RNAs are library labels; protein concentration not given here; high values mean tight binding
row,Binder,binding signal [enrichment R]
1,B1,10.5
2,B2,0.868
3,B3,1.8
4,B4,3.33
5,B5,4.07
6,B6,3.2
7,B7,14
8,B8,1.64
9,B9,0.897
10,B10,1.3
11,B11,0.501
12,B12,2.04
13,B13,1.7
14,B14,0.532
15,B15,4.36
16,B16,0.436
17,B17,1.05
18,B18,1.32
19,B19,0.9
20,B20,0.998
21,B21,8.09
22,B22,0.66
23,B23,8.05
24,B24,5.78
25,B25,1.18
26,B26,0.771
